According to PubChem BioAssay (NCI):
This is part of a sample that, as a whole, favours compounds with a hit. Of some 83,000 tested, about 20% had one in any assay.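 Negative percent growth values reflect cell death: -40 means 40% of the cells present at the start died, and -100 means all died.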 Values without a mark were called inactive. The source made the active and inactive calls. Rule for the calls: active = growth percent below 10; inactive = the rest.

What was measured:
Assay in all cases: NCI-60 one-dose screen, 48 h (100 = growth as untreated, 0 = no growth, -100 = all killed)
Conditions in all cases: 10 µM unless noted
[1] = tested on: SK-MEL-2 melanoma
[2] = tested on: SN12C renal
[3] = tested on: UO-31 renal
[4] = tested on: TK-10 renal
[5] = tested on: ACHN renal
[6] = tested on: CAKI-1 renal
[7] = tested on: A498 renal
[8] = tested on: CCRF-CEM leukemia
[9] = tested on: MOLT-4 leukemia

Compound	growth [1]	growth [2]	growth [3]	growth [4]	growth [5]	growth [6]	growth [7]	growth [8]	growth [9]
COc1cc(CCn2nnc3c(NCCCCO)ncnc32)cc(OC)c1	124%	102%	86.4%	119%	106%	92.7%	89%	95%	112%
COc1cc(/C=C2\C=C(c3ccc(F)cc3)N(Cc3ccccc3)C2=O)cc(OC)c1OC	93.1%	65.7%	45.9%	90.3%	73.1%	63.3%	57.4%	62%	25.9%
CN1C(=O)[C@H]2c3c1cccc3[C@@]13NC(=O)O[C@H]1[C@H](CCC3(C)C)C2(C)C	92.8%	93.3%	84.6%	87.2%	94.2%	94.4%	107%	94.5%	79.4%
Nc1c(C(=O)Nc2cccc(C(F)(F)F)c2)sc2nc3c(cc12)C(O)CCC3 (stereo unspecified)	30.7%	51.5%	49.9%	54.6%	54.6%	30.1%	-2.02% (active)	14.5%	24.7%
Clc1ccc2c(c1)NC1(CCSc3ccccc31)n1nccc1-2 (stereo unspecified)	98.7%	104%	83.5%	96.7%	100%	96.3%	–	95.7%	90.9%
COc1ccc(C(=O)c2cc(OC)c(OC)c(OC)c2)cc1/C=C/C(=O)c1ccc(O)cc1	14.8%	17.7%	36.4%	75.1%	-62.8% (active)	24.8%	–	10.7%	15.5%
CCCCCCCCCCCCCCCCC(Br)C(=O)O (stereo unspecified)	94.4%	102%	87.9%	116%	96.6%	101%	94.7%	–	97.5%
O=C1N=C(c2c(-c3[nH]c(=O)c4ccc(Br)cc4c3O)c(O)c3ccccc3c2O)C(=O)c2cc(Br)ccc21	-14.7% (active)	-75.4% (active)	-65% (active)	-39% (active)	-54% (active)	-72% (active)	–	25.3%	31%
COc1ccc(-n2cnc3c(sc4ncc(Cl)cc43)c2=O)cc1	120%	101%	5.62% (active)	89.9%	82.1%	86.6%	76.8%	–	96.6%
Cc1nc(Nc2cccnc2)sc1C(=O)/C=C/c1ccc(Cl)cc1	82.6%	7.95% (active)	25.3%	8.61% (active)	40.1%	47.1%	–	1.72% (active)	53%
C=CCOc1cccc(/C=C/C(=O)c2sc(Nc3cccnc3)nc2C)c1	84.4%	40.9%	47.7%	113%	54.3%	81%	–	15.2%	76.3%
O=C(CNC1CCCCC1)Nc1ccc(-c2nc3ccccc3s2)cc1	105%	86.7%	56.5%	103%	99.1%	86%	–	77.3%	54.1%
COc1ccc(-c2nc3sccn3c2-c2ccnc(NCCCNS(=O)(=O)c3ccc4ccccc4c3)n2)cc1	84.6%	79.5%	60.7%	89.8%	60%	77.5%	–	53.8%	47.5%
CCC1CCc2nc3sc(C(=O)Nc4ccccc4F)c(N)c3cc2C1 (stereo unspecified)	52.1%	89.8%	77.5%	73.7%	69.4%	53.2%	44.7%	–	40%
Cc1ccc2c(c1)C(=O)C(c1c(-c3[nH]c(=O)c4ccc(C)cc4c3O)c(O)c3ccccc3c1O)=NC2=O	11.8%	-4.86% (active)	-11% (active)	46.9%	6.58% (active)	-2.66% (active)	–	16.6%	-13.3% (active)
COc1ccc(-c2nc3sccn3c2-c2ccnc(NCCCNS(=O)(=O)c3ccc(F)cc3)n2)cc1	-0.52% (active)	14.3%	4.56% (active)	52.9%	2.12% (active)	21.8%	–	9.5% (active)	6.65% (active)
CCCCCCCCCCCCNC(=S)N/N=C/c1ccc(Cl)c(Cl)c1	99.8%	101%	89.2%	143%	94.9%	101%	112%	–	93.8%
CCCC(C(=O)OCC)C(C)OC(=O)OCC (stereo unspecified)	94.7%	101%	80.1%	98%	107%	96.3%	118%	–	89.8%
COc1cccc(/C=C/C(=O)c2sc(Nc3ccc(O)cc3)nc2C)c1	79.9%	86.2%	62%	114%	98.1%	105%	–	13.3%	30.8%
COc1cc(OC)c(C(=O)/C=C/c2cccc(C(F)(F)F)c2)c(OC)c1	-16.1% (active)	19.2%	26.9%	15.1%	3.47% (active)	33.8%	–	4.41% (active)	1.4% (active)
COc1ccc(-c2nc3sccn3c2-c2ccnc(NCCCNS(=O)(=O)c3ccc(C)cc3)n2)cc1	25.9%	36.3%	15.5%	66%	22.4%	42.1%	–	18.9%	24.6%
N#Cc1ccc(NC(=O)c2ccc3cccnc3c2O)cc1	41.3%	33.7%	18.4%	34%	14.7%	-12.5% (active)	–	23.8%	12.7%
COc1cc(NCCN=C(N)NC(N)=NC(C)C)c2ncccc2c1	-14.2% (active)	74.8%	81.7%	110%	94.1%	95.3%	91.2%	–	67.5%
O=S(=O)(NCCCNc1nccc(-c2c(-c3ccc(O)cc3)nc3sccn23)n1)c1ccc(F)cc1	-42.5% (active)	10%	9.16% (active)	26.6%	-5.95% (active)	11.6%	–	8.07% (active)	2.05% (active)
O=S(=O)(O)CCl	104%	98.8%	91.6%	92%	103%	103%	111%	–	99.4%
CCOC(=O)CC(C#N)(CC(=O)OCC)C(=O)OCC	106%	95.1%	96.1%	139%	107%	99.5%	–	102%	109%
CC(=O)n1cc([C@H]2CC[C@H](c3cn(C(C)=O)c4ccccc34)c3c2[nH]c2ccccc32)c2ccccc21	79.6%	84.7%	55.3%	92.8%	77.9%	57%	–	64.9%	57.6%
O=C(CNc1ccc(Cl)cc1)Nc1ccc(-c2nc3ccccc3s2)cc1	78.5%	46.8%	65%	118%	22.8%	20.2%	–	3.22% (active)	4.4% (active)
CN(C)c1ccc(/C=C\N=Nc2ccc(Br)cc2)cc1	72%	65.8%	32.6%	68.5%	60.4%	51.5%	–	29.7%	29.2%
